PI4K2A inh – inhibitors of human PI4K2A. Q9BTU6. purified PI4K2A, ADP-Glo luminescence, 1 h; hits give low values. hit rate 0.13% among 420,000. activity change, negative = inhibition, % at 76.9 µM; in the data active = activity change below about -50%; inconclusive = mostly about -30% to -49%
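Compounds are screened against recombinant PI4K2A using PI as substrate and ATP, the latter dispensed at 300 microM. Reactions run one hour at ambient temperature before ADP-Glo detection; full inhibition defined by wells lacking enzyme.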
KAT2A inh – blocks human GCN5L2 histone acetyltransferase; Q92830; GCN5L2 HAT assay, ThioGlo1 CoA-SH fluorescence; Potency, µM (doses to about 58.9 µM), actives largely listed as inhibitors; hit rate 0.21% among 390,000; AID 504327
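Free CoA generated was detected with ThioGlo1 (50uM) fluorescence at Ex340nm/Em540nm, read immediately and after 20 min at room temperature. Enzyme, 20 nM in HEPES pH 7.5 buffer, saw compounds 15 min before adding 75uM H3(1-25) peptide and 70uM acetyl-CoA.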
PLK1 PBD block – inhibitors of human PLK1 polo-box domain binding. hit rate 2.8% among 360,000. AID 720504. Plk1 PBD binding of FITC phosphopeptide, fluorescence polarization. P53350. Potency, µM, most hits filed as inhibitors; also: series mostly up to about 57 µM; nearly all actives have a fitted effect of over 65% in size
VDR inh – vitamin D3 receptor (human) inhibition | P11473 | VDR-SRC2-3 peptide fluorescence polarization, 2 h | Potency, µM, actives largely listed as inhibitors | hit rate 0.93% among 400,000
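Fluorescence polarization assay measuring small-molecule disruption of VDR binding to the coregulator peptide SRC2-3. Compounds were pin-transferred (23 nl) into the reagent mix and incubated 2 h at room temperature before reading.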
GLS inhibitor – glutaminase GLS (human) inhibition | O94925 | GLS enzymatic activity, qHTS titration | Potency, µM (doses to about 45.5 µM), actives largely listed as inhibitors | hit rate 0.21% among 410,000 | AID 624170
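Human kidney-isoform GLS in 45 mM KH2PO4 pH 8.2, 0.02% Tween-20, with compound, started with 1mM L-Glutamine (added stock). Glutamate oxidase/HRP/Amplex red coupled fluorescence read at start and after 30 min at RT.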
A number is an active result; - = inactive; ? = inconclusive; . = no result given; ! = not active in a repeat; [ ] = remark or other dose. In the library only some 3.1% were active in any assay of this set; here they are far more common. Unless noted, calls follow the shape of the dose curve; as a rule, active = well fitted curve in the direction sought with a large enough effect; inconclusive = small, poorly fitted or top-dose-only effect, or another doubt; inactive = no such curve, though single readings can be large; an effect the other way counts as inactive or inconclusive.

SMILES | PI4K2A inh | KAT2A inh | PLK1 PBD block | VDR inh | GLS inhibitor
Cc1ccc(C)c(Cn2c(=O)cc(C)c3c(C)nn(-c4cccc(F)c4)c32)c1 | - | - | . | - | -
Cc1ccc(-c2nc3[nH]c(=O)cc(NC(=O)c4cccs4)n3n2)cc1 | - | - | - | - | ?
CCCCCCCCN1CCS(=O)(=O)N(Cc2ccccc2)C(C(=O)OC)C1 (centres undefined) | - | . | . | . | .
COc1ccc(S(=O)(=O)N2CCN(c3ccccc3F)CC2)cc1-c1noc(C)n1 | - | 16µM | . | - | -
CCOC(=O)N1CCN(C(=O)c2ccc(CS(=O)(=O)c3ccc(OC)cc3)o2)CC1 | - | - | 27µM | ? | -
OC[C@]1(O)OC[C@@H](O)[C@H](O)[C@@H]1O | - | . | . | . | .
O=C(Cn1c(=O)n(-c2ccc(Cl)cc2)c(=O)c2c3c(sc21)CCCCC3)Nc1cccc(Cl)c1 | - | - | . | - | -
CCOc1ccccc1NC(=O)c1cc(S(=O)(=O)N2CCOCC2)ccc1C | - | - | - | - | -
Cc1cccc(OC(C)C(=O)Nc2ncn[nH]2)c1 (centres undefined) | - | - | . | - | -
CCCCNC(=O)NS(=O)(=O)c1ccc(NC(=O)CSc2nnc(-c3cccs3)n2-c2ccc(OC)cc2)cc1 | - | . | . | . | .
CCNc1nc(C#N)nc(NCC)n1 | . | . | . | - | .
COc1ccc(Nc2nc3c(S(=O)(=O)c4ccccc4)nnn3c3ccc(Cl)cc23)cc1OC | - | - | . | - | -
O=C(CSc1nc(-c2ccccc2)no1)N1CCN(c2ccc(F)cc2)CC1 | - | - | . | - | -
CCCCNc1ccc(S(N)(=O)=O)cc1[N+](=O)[O-] | . | - | . | . | .
COc1ccccc1C(=O)Oc1c(Sc2ccccc2)c(C)nn1-c1ccccc1 | - | - | . | - | -
COc1ccc2sc(N(Cc3cccnc3)C(=O)c3cccs3)nc2c1 | - | - | . | - | -
CC(C)(CCC(=S)N1CCOCC1)C1CCCCC1 | - | - | 12µM | ? | ?
Cc1ccnc(SCC(=O)c2ccc([N+](=O)[O-])cc2)n1 | - | - | - | - | -
COc1cc(/C=C/C(=O)OCC(=O)c2ccc3c(c2)NC(=O)CO3)ccc1OC(F)F | - | - | 18.9µM | ? | -
Cc1ccc2cc(CN(CC3CCCO3)C(=S)NCc3ccco3)c(=O)[nH]c2c1C (centres undefined) | - | - | 15µM | - | -
COc1ccc(CN(C)C(=O)Cn2cc(C)c(=O)[nH]c2=O)cc1OC | - | . | 26.7µM | - | -
CCOc1cc(/C=C2\C(=N)N3N=C(S(=O)(=O)CC)SC3=NC2=O)ccc1OC(=O)c1ccco1 | - | - | ? | - | -
O=C(O[C@@H]1OC2COC(=O)c3cc(O)c(O)c(O)c3-c3c(cc(O)c(O)c3O)C(=O)O[C@@H]([C@H]1O)[C@@H]2O)c1cc(O)c(O)c(O)c1 | ? | ? | 9.5µM | - | -
NC(=O)c1csc(C2OC(CO)C(O)C2O)n1 (centres undefined) | - | . | - | . | -
Cc1ccc(S(=O)(=O)N2CCN(c3nc(-c4ncccn4)nc4ccccc34)CC2)cc1 | . | . | . | - | .
SMILES | PI4K2A inh | KAT2A inh | PLK1 PBD block | VDR inh | GLS inhibitor
Cn1ccc(-c2ccccc2)n1 | - | - | - | - | -
CC1=C(C(=O)c2ccccc2)C(c2ccc(OC(F)F)cc2)NC(=S)N1 (centres undefined) | - | - | 24µM | ? | -
Cc1[nH][nH]c(=O)c1C(c1cc(Br)ccc1O)c1c(C)[nH][nH]c1=O | - | - | 24µM | ? | -
O=[N+]([O-])c1ccccc1S(=O)(=O)Oc1ccc(C(=S)N2CCOCC2)cc1 | - | - | 5.3µM | - | -
COC(=O)[C@H](CC(C)C)NC(=O)c1cc2c(cn1)[nH]c1ccccc12 | - | - | 3.8µM | ? | -
NC(=O)NS(=O)(=O)c1ccc(Cl)cc1 | - | . | . | . | .
Cc1cc(C(=O)CSc2nnc(-c3ccccc3F)o2)c(C)n1Cc1cccs1 | - | - | - | - | -
Cc1ccc(NC(=O)c2ccc3nc(N4CCOCC4)sc3c2)c(Cl)c1 | - | - | ? | - | -
Cc1ccc(C)c(NC(=S)Nc2cccc3cnccc23)c1 | -55.4 | - | ? | - | -
CCOC(=O)N1CCN(C(=O)CSCC(=O)N=c2sc3ccccc3n2C)CC1 | - | . | - | - | -
COCCCNC1=C(Cl)C(=O)c2ccccc2C1=O | - | - | - | - | -
CC1=NN(c2ccccc2)C(=O)/C1=C/c1cccs1 | ? | - | 17µM | 79µM | -
COc1ccccc1-c1csc(C(O)c2cccc(Cl)c2)n1 (centres undefined) | - | . | - | . | -
O=C1C=C(C2OC(CO)C(O)C2O)C(=O)N1 (centres undefined) | - | . | ? | 40µM | -
Oc1ccc(Br)cc1C=Nc1ccc(Cl)cc1 | - | - | 21.2µM | - | -
O=C(NCc1cccnc1)c1cccn1-c1ncc(C(F)(F)F)cc1Cl | - | - | 29.9µM | ? | -
O=C(CCSCc1cccc(F)c1)NCc1ccc(F)cc1 | - | - | 7.5µM | ? | ?
CCCn1c(SCC(=O)NCc2ccc(F)cc2)n[nH]c1=O | - | - | 21µM | - | -
Cc1cc2c(cc1S(=O)(=O)NCc1ccccc1)OCC(=O)N2 | - | 25µM! | - | - | -
CCN(CCCNc1cc2c(c(N)c1S(=O)(=O)O)C(=O)c1ccccc1C2=O)c1ccccc1 | ? | . | ? | . | -
O=c1cc(N2CCCCC2)c(-c2ccccc2)nn1Cc1ccc(Cl)cc1 | - | - | - | - | -
CC(C)(C)C(=O)OCOC(=O)C1N2C(=O)CC2S(=O)(=O)C1(C)C (centres undefined) | - | . | . | . | -
CC(C)CN(C(=O)COC(=O)c1ccc2c(c1)NC(=O)CS2)C1CCS(=O)(=O)C1 (centres undefined) | - | - | 21µM | - | -
CCCCC(NC(=O)COc1cc2c(c3oc(=O)cc(C)c13)CCC(C)(C)O2)C(=O)O (centres undefined) | - | 35µM | - | - | -
Cc1cc(C)cc(S(=O)(=O)c2cnc3ccccc3n2)c1 | - | - | 3.77µM | 39.8µM | ?
CCOC(=O)COc1ccc2c(C)cc(=O)oc2c1C(=O)c1ccccc1 | - | - | 21µM | - | -
Cc1ccc(C(=O)CSc2n[nH]c(C)n2)cc1 | - | - | 30µM | ? | -
CCOc1ccc(CNC(=O)Cn2cc3c(n2)-c2c(oc(C(=O)N4CCOCC4)c2C)CC3)cc1 | - | - | . | - | -
O=C1CCNc2cc3ccccc3cc21 | - | - | 21.2µM | ? | -
CC(=O)N1CCN(c2ccc(NCc3cccc4ccccc34)cc2)CC1 | - | - | 24µM | ? | ?
